Screening data deposited in PubChem by Broad Institute.
MITF inhib – blocks MITF activity | TRPM1 promoter luciferase, luminescence, 24 h | 0.28% of 37,000 active | AID 2240 | inhibition, % (concentration not given with the values); in the data active = inhibition above about 85%;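 also: human melanocyte line stably carrying TRPM1 promoter luciferase reporter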
Hedgehog inh – Sonic Hedgehog pathway inhibition; 2.1% of 22,000 active; inhibition, % (no concentration beside the values); AID 2313; Shh-LIGHT2 Gli-luciferase reporter, 30 h;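 active = mean inhibition across valid replicates above about 65%, limit read from the data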;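 also: pathway switched on by Shh-conditioned medium diluted 1 in 25 in low serum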
BJeLR viability – BJeLR cell viability reduction; BJeLR fibroblasts viability, CellTiterGlo ATP luminescence, 48 h; HRASV12, hTERT and SV40 LT/ST transformed; viability loss activity score, % (no concentration beside the values); 0.64% of 30,000 active; in the data active = viability loss activity score above about 50%;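 also: higher score means fewer live cells and less ATP luminescence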
An asterisk follows results filed as active; · = no result given. This excerpt belongs to a sample that is enriched for hits.

SMILES | MITF inhib | Hedgehog inh | BJeLR viability
O=C1C=CC(=O)c2c(O)c(Cl)c(Cl)c(O)c21 | 60 | 44 | 54*
CC(=O)c1cccc(NC(=O)C2CCCN(S(=O)(=O)c3ccc(Cl)cc3)C2)c1 (stereo unspecified) | 3 | · | ·
CC1C(=O)C(C)C(c2ccc(N(C)C)cc2)NC1c1ccc(N(C)C)cc1 (stereo unspecified) | · | · | 2
CCOc1ccc(C(=O)n2cnc3cc(C)c(C)cc32)cc1 | · | · | 1
N=C1SCC(=O)N1c1nccs1 | 3 | -17 | 1
C[C@H](CO)N1C[C@H](C)[C@@H](CN(C)S(=O)(=O)c2ccc(Cl)cc2)Oc2c(NS(=O)(=O)c3cccs3)cccc2C1=O | 4 | -8 | 0
COc1cc(CC(C)C(C)Cc2ccc(O)c(OC)c2)ccc1O (stereo unspecified) | 47 | -59 | 118*
CC(C)N1CCN(c2ccc(OC[C@H]3CO[C@](Cn4cncn4)(c4ccc(Cl)cc4Cl)O3)cc2)CC1 | -6 | 45 | 3
Cc1ccc2nc(-c3ccccc3)cn2c1 | · | · | 78*
O=C(NCCc1ccccc1)C1(S(=O)(=O)c2ccc(Cl)cc2)CC1 | · | · | 5
COc1ccc(C[C@H](N)C(=O)N[C@H]2[C@@H](O)[C@H](n3cnc4c(N(C)C)ncnc43)O[C@@H]2CO)cc1 | 102* | 85* | 4
C[C@H]1CN([C@@H](C)CO)C(=O)c2cccc(NC(=O)Nc3ccc4c(c3)OCO4)c2O[C@H]1CN(C)S(=O)(=O)c1ccc(F)cc1 | -30 | 101* | 1
CC(C)(C)C1CC=C2[C@H](C1)[C@@H](c1ccsc1)C(C#N)=C(N)C2(C#N)C#N (stereo partly specified) | 5 | 1 | 4
C=CCn1c(SCC(=O)O)nnc1-c1ccncc1 | -11 | · | ·
N#Cc1c(NC(=O)CSc2ncn[nH]2)sc2c1CCCCC2 | 104* | · | ·
Cc1ccc(Nc2nnc(-c3ccc(C)c(S(=O)(=O)NCC4CCCO4)c3)c3ccccc23)cc1 (stereo unspecified) | -2 | 91* | 5
c1cc(-c2nc3ccccc3s2)nc(-c2nc3ccccc3s2)c1 | -8 | -46 | -2
COc1cc(OC)c(NC(=O)Cc2ccccc2[N+](=O)[O-])cc1Cl | 10 | · | ·
CCn1c2c(c3cc(Br)ccc31)CCCC2=O | -8 | 8 | 0
Cc1cc(C(=O)Nc2cccc3c2O[C@@H](CN(C)Cc2ccc(Oc4ccccc4)cc2)[C@@H](C)CN([C@@H](C)CO)C3=O)n(C)n1 | -13 | -9 | -1
N#Cc1c(N)[nH]c(=S)c(C(N)=O)c1-c1cccc(Br)c1 | 5 | 106* | 8
CCOC(Cn1c(SCc2c(F)cccc2Cl)nc2ccccc2c1=O)OCC | · | · | -2
Cc1ccc(C)c(OCC(O)CN2CCN(CCO)CC2)c1 (stereo unspecified) | 1 | · | ·
Cc1ccc(CN2CC34C=CC(O3)C(C(=O)NCCc3ccc(Cl)cc3)C4C2=O)cc1 (stereo unspecified) | · | · | 2
COc1ccc2nc(SCC(=O)NC3CCCCCC3)[nH]c2c1 | 14 | · | ·
SMILES | MITF inhib | Hedgehog inh | BJeLR viability
COc1cc(C[C@@]2(O)C(=O)OC[C@@H]2Cc2ccc(OC)c(OC)c2)ccc1O | 67 | 50 | 8
C=C1C(=O)O[C@H]2C1CCC(C)=C1C(=O)C=C(C)[C@@]12O (stereo partly specified) | 10 | 7 | -4
CCN(CC)c1ccc(/C=C2\CCc3ccccc3C2=O)cc1 | · | · | 41
CCCC(C)NC(=O)N1CCOCC1 (stereo unspecified) | · | · | -4
COC(=O)c1ccc(C)c(NC(=O)CN(c2ccc(F)cc2)S(C)(=O)=O)c1 | -4 | · | ·
Cc1ccc(N=Cc2cc3ccccc3nc2Cl)cc1Cl | 16 | 89* | 1
CC1(C(=O)c2ccccc2)C2c3cc(Br)ccc3OC(=O)C21C(=O)N1CCCCC1 (stereo unspecified) | · | · | -2
O=C(COc1ccc2ccccc2c1)Nc1cccc(-c2nc3ncccc3o2)c1 | · | · | 3
CCCc1c(-c2ccccc2)nc2sc3c(c2c1N)CCCCC3 | · | · | 7
C=CCn1c(Sc2ncnc3c2cnn3-c2ccccc2)nnc1-c1ccncc1 | · | · | 69*
Cc1ccc(Oc2ncccc2NC(=O)Nc2ccccc2)c2c1CCC2 | · | · | 5
O=C1CSC(=O)N1Cc1ccc(CN2C(=O)CSC2=O)cc1 | · | · | -1
Cc1ccc(S(=O)(=O)N(C)C[C@H]2Oc3c(NC(=O)Nc4ccc5c(c4)OCO5)cccc3C(=O)N([C@H](C)CO)C[C@H]2C)cc1 | -16 | -1 | -9
C[C@H]1CN([C@@H](C)CO)C(=O)c2cccc(NS(=O)(=O)c3ccc(F)cc3)c2O[C@@H]1CN(C)S(=O)(=O)c1ccc(Cl)cc1 | -12 | 31 | -1
Cc1nc(-c2cc(C#N)c(SCCNS(=O)(=O)c3ccc(C(C)(C)C)cc3)nc2C)cs1 | 7 | 90* | -4
O=C(O)CCc1ccc(-c2ccc(Cl)cc2)n1-c1ccc(C(=O)O)cc1 | -15 | · | ·
O=C(NCc1ccco1)c1ccc(Cn2c(=S)[nH]c3ccc(Br)cc3c2=O)cc1 | · | · | -1
CC(C)S(=O)(=O)c1csc(NC(=O)Nc2cc(C(F)(F)F)cc(C(F)(F)F)c2)c1Cl | 65 | 106* | 28
CC1(C)C(=O)[C@@H]2C[C@@]3(O)C4=CC(=O)O[C@@H](c5ccoc5)[C@]4(C)CCC3[C@@](C)(C2=O)[C@H]1CC(=O)O (stereo partly specified) | 17 | -18 | 1
CC(C)S(=O)(=O)c1csc(NC(=O)N2CCCCC2)c1Cl | 0 | -29 | 2
COC1C=CC23c4cc5c(cc4CN(C[C@H]2O)[C@@H]3C1)OCO5 (stereo partly specified) | 54 | 51 | 8
COc1ccc(NC(=O)Nc2ccc3c(c2)C(=O)N([C@H](C)CO)C[C@H](C)[C@H](CN(C)Cc2ccc4c(c2)OCO4)OCCCC[C@@H](C)O3)cc1 | 17 | 72* | ·
Cc1ccc2c(c1)C(c1ccccc1)CC(C)N2C(=O)c1ccccc1F (stereo unspecified) | · | · | 6
N#C/C(=C\Nc1cc(C(F)(F)F)cc(C(F)(F)F)c1)S(=O)(=O)c1ccccn1 | 20 | -8 | -1
CC(C)n1c(SCC(=O)c2ccccc2)nc2cc(Cl)ccc21 | · | · | -7
SMILES | MITF inhib | Hedgehog inh | BJeLR viability
CC(C)=CCNc1ncnc2nc[nH]c12 | · | · | -4
COc1ccc2[nH]c3c(=O)n(CC(=O)N(C)Cc4ccccc4)c(=S)[nH]c3c2c1 | · | · | -5
Cc1cc(CNC(=O)c2cc(-c3cccnc3)nc3ccc(Cl)cc23)nn1C | -26 | · | ·
O=C(O)c1cccc(CSc2nnc(-c3ccncc3)o2)c1 | -22 | · | ·
COc1cc2c(c(OC)c1OC)C[C@H]1COC(=O)[C@@H]1Cc1c-2cc(OC)c(OC)c1OC | · | 67* | ·
CC(C)(C)c1ccccc1NC(=O)c1cccc(Cn2cc(Cl)cn2)c1 | · | · | 0
C=C1C(=O)O[C@H]2[C@H]1C[C@H](OC(=O)/C(C)=C\C)/C(C)=C\CC[C@@]1(C)O[C@@H]21 | 33 | 5 | 21
